From PubChem
MEKK2mut PB1 HTS = MEK5 binding signal on mutant MEKK2 PB1, primary screen, biochemical, multiplex bead flow cytometry, Alexa488-MEK5 | Alexa488-MEK5 binding to MEKK2 mutant | percent response, % at 10 µM | 290,000 compounds, 0.35% hits | AID 1530, 2009; in the data active means percent response above about 24%, passing the limit was not always enough
MEKK3 PB1 HTS = modulators of MEKK3-MEK5 PB1 binding, primary screen, biochemical, wildtype MEKK3, multiplex bead flow cytometry, Alexa488-MEK5 | bead-based flow cytometry, Alexa488-MEK5 binding to MEKK3; actives lie on both sides; 0 = blocked by unlabeled MEK5, 100 = vehicle | 290,000 compounds, 1.4% hits | binding response (% of control), % at 10 µM | Mitogen-activated protein kinase kinase kinase 3 (Homo sapiens), Q99759;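 active means binding response more than 3 SD above or below the average of its plate-row segment, actives on both sides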;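 further: Alexa488 bead fluorescence after subtracting the streptavidin-only scavenger bead signal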
MEKK2 WT-MEK5 = modulators of MEK5 binding to wildtype MEKK2, primary screen, biochemical, multiplex bead flow cytometry, Alexa488-MEK5. Mitogen-activated protein kinase kinase kinase 2 (Homo sapiens), Q9Y2U5. Alexa488-MEK5 binding to MEKK2 WT; actives lie on both sides. binding response (% of control), % at 10 µM. 290,000 compounds, 1.1% hits; in the data active means binding response below about 67% or above about 130%
UBC13 inh = UBC13 polyubiquitin chain formation inhibitors, primary screen, biochemical, TR-FRET, uHTS | 330,000 compounds, 0.47% hits | Ubiquitin-conjugating enzyme E2 N (Homo sapiens), P61088 | inhibition, % at 20 µM | AID 485273, 2010; in the data active means inhibition above about 45%, passing the limit was not always enough
Target sequence (P61088 whole entry, looked up): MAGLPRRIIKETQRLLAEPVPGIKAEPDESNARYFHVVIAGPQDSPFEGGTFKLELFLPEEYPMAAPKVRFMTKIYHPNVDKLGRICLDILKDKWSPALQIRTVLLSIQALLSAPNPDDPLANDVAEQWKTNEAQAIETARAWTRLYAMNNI
Casp3 counter = CASP3 inhibitor validation, counterassay for project on UBE2N polyubiquitination blockers, biochemical, one dose | shares compounds with UBC13 inh | Recombinant caspase-3, Caspase-Glo 3/7 luminescence, 60 min | inhibition, % at 20 µM | 1,400 compounds, 4% hits | AID 488856, 2010;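 active means mean inhibition across replicates above about 26%, limit read from the data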;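 further: plate controls were DMSO with caspase-3 for no effect and DMSO wells lacking enzyme for full effect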
Target sequence (P42574 whole entry, looked up): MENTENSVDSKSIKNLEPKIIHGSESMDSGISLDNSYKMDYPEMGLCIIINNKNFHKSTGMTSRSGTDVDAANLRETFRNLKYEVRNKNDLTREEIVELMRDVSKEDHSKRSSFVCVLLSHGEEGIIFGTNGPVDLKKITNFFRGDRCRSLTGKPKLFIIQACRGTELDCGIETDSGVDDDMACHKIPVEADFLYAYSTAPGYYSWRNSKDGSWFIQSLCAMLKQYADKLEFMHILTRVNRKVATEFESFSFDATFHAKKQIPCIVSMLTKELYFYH
UBC13 conf = UBC13 polyubiquitination inhibitors, single-point retest, confirmation, biochemical, TR-FRET, single concentration; shares compounds with UBC13 inh; inhibition, % at 10 µM; 1,400 compounds, 68% hits; in the data active means inhibition above about 45%
The depositor's hits bear a star; ? = inconclusive; nt = not tested or not shown. Sampled rows, rich in hits. Any-hit rate of the full collection: about 2.3%.

SMILES	MEKK2mut PB1 HTS	MEKK3 PB1 HTS	MEKK2 WT-MEK5	UBC13 inh	Casp3 counter	UBC13 conf
O=C(Nc1cccc2ncccc12)c1cccc(F)c1	9.0	108.0	109.0	10.2	nt	nt
CC(C)(C)c1ccc(C(=O)NCCC(=O)N2CCC3(CC2)NCCc2[nH]cnc23)cc1	-3.0	100.0	97.0	9.8	nt	nt
CC1CCCCN1CCNC(=O)c1ccc2c(=O)n(Cc3ccc(Cl)cc3)c(=S)[nH]c2c1 (centres undefined)	33.0*	107.0	169.0*	49.2*	-1.2	61.3*
CCCCNc1cc(C)nc(NCc2ccccc2)n1	10.0	106.0	133.0	48.5*	-4.3	55.9*
CCCCCCCNC(=O)C1(CC2CC(c3cccc(Br)c3)=NO2)CCN(C(=O)CCCCCBr)CC1 (centres undefined)	nt	nt	nt	45.1*	-0.6	12.7
COc1cc2ncc(S(=O)(=O)c3ccccc3)c(N3CCCC(C)C3)c2cc1OC (centres undefined)	0.0	103.0	96.0	?	nt	nt
Cn1c(SCC(=O)NCC2CCCO2)ncc(C(=O)Nc2ccccc2)c1=O (centres undefined)	nt	nt	nt	68.9*	96.3*	65.7*
O=C(Cc1ccc2ccccc2c1)Nc1ccccc1Br	2.0	93.0	99.0	-0.1	nt	nt
COc1ccccc1N(CC(=O)NCc1ccco1)C(=O)CCC(=O)Nc1ccccn1	3.0	97.0	94.0	3.7	nt	nt
CCCNC(=O)Nc1ccc(C(F)(F)F)cc1	-10.0	95.0	78.0	6.3	nt	nt
COc1cccc(/C=C2/Sc3ccc(C(=O)NCCN4CCCCCC4)cc3NC2=O)c1	71.0*	112.0	280.0*	66.2*	0.7	92.3*
COc1ccc(/C=C/C(=O)Nc2c(C)nn(C)c2C)cc1COc1ccc(Cl)cc1Br	-14.0	77.0	83.0	60.1*	-1.9	63.2*
Cc1nc2ccccc2cc1C(=O)N/N=C/c1ccco1	-2.0	96.0	98.0	-11.5	nt	nt
NC1=NC[C@H](Cc2ccccc2)N1CCc1cc(C(F)(F)F)cc(C(F)(F)F)c1	7.0	105.0	114.0	80.1*	-9.9	45.0*
COc1ccc(CCNC(=O)Cn2c(=O)n(-c3ccc(C)c(F)c3)c(=O)c3sccc32)cc1OC	1.0	97.0	105.0	49.3*	-0.5	45.5*
CCN(CC(=O)Nc1c(F)cccc1F)C(=O)CCOc1ccccc1	nt	nt	nt	54.6*	2.4	-3.9
Cc1ccc(C)c(NC(=S)NNC(=O)c2sccc2C)c1	-9.0	78.0	82.0	7.2	nt	nt
O=C(NC1CCCCCC1)C1CCCN(c2ncccn2)C1 (centres undefined)	5.0	101.0	105.0	6.7	nt	nt
Cc1cc(Nc2ccc(Cl)cc2)nc(NCc2ccccc2)n1	12.0	110.0	159.0*	71.7*	2.0	84.0*
C#CCOCCOCCOCCNc1nc(N2CCN(C(=O)CCCCCCCCCCNC(=O)[C@H](CO)n3cc(CCCSC)nn3)CC2)nc(N2CCN(C(=O)CCCCCCCCCCNC(=O)[C@H](CCCN=C(N)N)n3cc(C[C@@H](C)CC)nn3)CC2)n1	nt	nt	nt	121.9*	2.4	120.8*
Cc1ccc(C(=O)Nc2cccnc2)cc1S(=O)(=O)N1CCCCCC1	-1.0	99.0	103.0	1.6	nt	nt
CC(C)CC(NC(=O)C1CCC(C)CC1)C(=O)Nc1ccccn1 (centres undefined)	-4.0	102.0	98.0	-6.5	nt	nt
CNC(=O)COc1ccccc1C(=O)Nc1ccc2c(c1)oc1ccccc12	1.0	103.0	101.0	15.1	nt	nt
CCN(CC)C(=O)CC(c1ccc2c(c1)OCO2)c1c(O)cc(OC)cc1OC (centres undefined)	-5.0	95.0	97.0	-4.5	nt	nt
OC(c1cc(C(F)(F)F)nc2c(C(F)(F)F)cccc12)C1CCCCN1 (centres undefined)	nt	nt	nt	68.1*	-5.5	48.9*
SMILES	MEKK2mut PB1 HTS	MEKK3 PB1 HTS	MEKK2 WT-MEK5	UBC13 inh	Casp3 counter	UBC13 conf
CCOC(=O)N1CCN(C(=O)c2ccc(Cn3c(=S)[nH]c4ccc(Br)cc4c3=O)cc2)CC1	-2.0	100.0	98.0	18.9	nt	nt
C#CCOCCOCCOCCNc1nc(N2CCN(C(=O)CCCCCCCCCCNC(=O)[C@H]([C@@H](C)CC)n3cc(CCCCCN)nn3)CC2)nc(N2CCN(C(=O)CCCCCCCCCCNC(=O)[C@H](CCCCN)n3cc(CCCC(=O)O)nn3)CC2)n1	nt	nt	nt	114.0*	-1.8	105.1*
O=P(C(=NCCO)NO)(N1CCOCC1)N1CCOCC1	2.0	100.0	98.0	-0.2	nt	nt
CC(C)Cn1cc(C(=O)NC2CCN(Cc3ccccc3)CC2)c2c3ccccc3n(C)c2c1=O	nt	nt	nt	68.3*	-1.6	44.9
Cc1ccc(C(c2nnnn2Cc2cccs2)N2CCN(C(=O)c3ccco3)CC2)cc1 (centres undefined)	5.0	105.0	107.0	4.2	nt	nt
Cc1ccc2[nH]c(C(=O)N3CCCCC3)cc2c1	1.0	100.0	103.0	-1.1	nt	nt
CCCCNc1c(-c2ccc(OC)c(SC3CCCCC3)c2)nc2cc(C)ccn12	nt	nt	nt	49.9*	2.7	21.7
COc1ccccc1CNC(=O)c1ccc2c(=O)n(CCCN3CCCC3=O)c(=S)[nH]c2c1	-10.0	93.0	91.0	45.5*	2.9	43.2
CC(C)C(=O)Nc1ccc(C(=O)NNC(=O)CCCOc2ccc(Cl)cc2Cl)cc1	-5.0	85.0	91.0	-12.3	nt	nt
COc1ccccc1NC(=O)C(=O)NCCC1CCCCN1S(=O)(=O)c1cccs1 (centres undefined)	nt	nt	nt	1.0	nt	nt
C#CCOCCOCCOCCNc1nc(N2CCN(C(=O)CCCCCCCCCCNC(=O)[C@H](CO)n3cc(CCCSC)nn3)CC2)nc(N2CCN(C(=O)CCCCCCCCCCNC(=O)[C@H](CCCCN)n3cc(CCO)nn3)CC2)n1	nt	nt	nt	112.6*	0.8	123.5*
C#CCOCCOCCOCCNc1nc(N2CCN(C(=O)CCCCCCCCCCNC(=O)Cn3cc(CCCCCN)nn3)CC2)nc(N2CCN(C(=O)CCCCCCCCCCNC(=O)Cn3cc(CCCCCN)nn3)CC2)n1	nt	nt	nt	117.6*	-0.6	120.6*
O=C(COC(=O)/C=C/c1ccccc1)NCCc1ccc(F)cc1	nt	nt	nt	-4.2	nt	nt
COc1ccc(-c2noc(=O)[nH]2)cc1	-1.0	103.0	100.0	5.1	nt	nt
